# Values without a mark were called inactive. Inconclusive results are not listed. Calls of active or inactive are those of the source.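 Rule for the calls, unless noted: active = compounds whose dose series gives a full or clear partial fitted curve of increased nuclear translocation; inconclusive = weak partial curve or effect only at the top dose; inactive = no dose-dependent translocation response.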
# Key:
# [1] = Stat Signaling Pathway (AID 446; active = well fitted curve in either direction with a large enough effect, not every such curve was filed as active;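 note: ME-180 cervical cancer cells given 40 pM IL-6 alongside compound; SIE-controlled beta-lactamase reporter measured as 460/530 nm FRET emission ratio; % is set by controls: 0 for no effect and ±100 for the full control effect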); details: ME-180 (cervical carcinoma) SIE beta-lactamase reporter, IL-6 stimulated, 5 h; at 17.2 µM (top of the series) unless noted
# Method in brief: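 IL-6/STAT signaling read in ME-180 cells via an SIE beta-lactamase reporter. Stimulus was 40 pM IL-6 (its AC50) for 5 hrs, so both activation and inhibition register.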
# [2] = molecular target: Glucocorticoid receptor (Homo sapiens) (UniProt P04150); assay: GR-GFP Redistribution (AID 450); note: potency is the fitted concentration of half-maximal effect
# [3] = molecular target: Glucocorticoid receptor (Homo sapiens) (UniProt P04150); assay: GR-EFC Redistribution (AID 451; calls by dose curve; note: potency is the fitted concentration of half-maximal effect); details: CHO-K1 GR-EFC translocation, beta-gal luminescence, 2 h
# Method in brief: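 Translocation of GR-ED fusion to nuclear EA restores b-gal, read by luminescence after 1 h room-temperature detection. Engineered CHO-K1 biosensor cells, 1,000/well, exposed 2 h at 37 C to titrations up to 46 uM final.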
# [4] = molecular target: Guanine nucleotide-binding protein G(i) subunit alpha-1 (Homo sapiens) (UniProt P63096); assay: qHTS Assay for Inhibitors of RGS12 GoLoco Motif Activity (Green Fluorophore) (AID 879; active = well fitted curve in the direction sought with a large enough effect; an effect the other way counts as inactive or inconclusive;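 note: 0% = labeled peptide with Gαi1 and full inhibition = labeled peptide alone without protein; negative values mean loss of peptide binding seen as reduced polarization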)
# Method in brief: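 Fluorescence polarization assay: 50 nM Gαi1 with 10 nM FITC-labeled RGS12 GoLoco peptide in 10 mM Tris pH 7.5, 150 mM NaCl, 0.1 mM GDP, 0.05% NP40, 10 min at room temperature with compound.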
# [5] = molecular target: Muscarinic acetylcholine receptor M1 (Rattus norvegicus) (UniProt P08482); assay: qHTS Assay for Antagonists of Acetylcholine Muscarinic M1 Receptor: Kinetic Measurement of Intracellular Calcium Response (AID 943; active = well fitted curve in the direction sought with a large enough effect; an effect the other way counts as inactive or inconclusive; note: potency is the fitted concentration of half-maximal effect; nearly all actives have a fitted effect of over 75% in size)
# Method in brief: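 CHO cells stably expressing rat M1 were loaded with no-wash Fluo-4 dye for 1 h at 37C, pre-incubated 10 min with compound, then challenged with EC80 carbachol (100 nM final); kinetic calcium read 4 min, peak/basal ratio.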
# [6] = molecular target: Muscarinic acetylcholine receptor M1 (Rattus norvegicus) (UniProt P08482); assay: qHTS Assay for Antagonists of Acetylcholine Muscarinic M1 Receptor: Measurement of IP-One Response (AID 944; active = well fitted curve in the direction sought with a large enough effect; an effect the other way counts as inactive or inconclusive; note: potency is the fitted concentration of half-maximal effect; nearly all actives have a fitted effect of over 75% in size)
# Method in brief: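 CHO cells expressing rat M1 receptor, recovered overnight, were pre-incubated 10 min with compound, then stimulated 30 min with carbachol at EC80 (200 nM) in LiCl-containing buffer, pH 7.4. IP1 accumulation was read by HTRF (620/665 nm).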
# [7] = molecular target: Pyruvate kinase (Leishmania mexicana) (UniProt Q27686); assay: qHTS Validation Assay for Inhibitors of Leishmania Mexicana Pyruvate Kinase (AID 945; active = well fitted curve in the direction sought with a large enough effect; an effect the other way counts as inactive or inconclusive;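 note: 0% = DMSO only neutral control wells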)
# Method in brief: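 Substrate mix (0.5 mM PEP, 0.1 mM ADP, 7 mM MgCl2, 50 mM KCl, pH 7.2 imidazole) received compound by pin tool, then 0.2 nM LmPYK E451W. After 1 h at room temperature, PKLight was added and luminescence measured.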
# [8] = molecular target: Pyruvate kinase PKM (Homo sapiens) (UniProt P14618); assay: qHTS Assay for Activators of Human Muscle Pyruvate Kinase (AID 954; active = well fitted curve in the direction sought with a large enough effect, not every such curve was filed as active;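 note: 0% = uninhibited enzyme and -100% = no enzyme or full thiadiazolimine inhibition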)
# Method in brief: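 Enzyme was run at intermediate activity so both inhibitors and activators could be detected. ATP formed from ADP and PEP by 0.1 nM human PKM2 during a 1 h room-temperature incubation was quantified by coupled luciferase luminescence.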
# [9] = molecular target: Alpha-galactosidase A (Homo sapiens) (UniProt P06280); assay: Counterscreen for Glucocerebrosidase Inhibitors: qHTS Assay for Human alpha-Galactosidase at pH 4.5 (AID 992; active = well fitted curve in the direction sought with a large enough effect; an effect the other way counts as inactive or inconclusive; note: 0% is about no effect)
# Method in brief: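 Read-out is 4-methylumbelliferone fluorescence (365 nm excitation, 440 nm emission) after a pH 10 NaOH/glycine stop. Reactions held 2 nM enzyme and 80 uM substrate at pH 4.5 for 20 min at room temperature.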
# [10] = molecular target: alpha-glucosidase (Oryza sativa, rice) (UniProt Q653V4); assay: Counterscreen for Glucocerebrosidase Inhibitors: qHTS Assay for Rice alpha-Glucosidase at pH 5.0 (AID 997; active = well fitted curve in the direction sought with a large enough effect; an effect the other way counts as inactive or inconclusive;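 note: 0% = full activity with enzyme and -100% = basal without enzyme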)
# Method in brief: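 Rice alpha-glucosidase (4 nM final) with 400 uM 4-methylumbelliferyl-alpha-D-glucopyranoside in citrate buffer pH 5.0, 20 min at room temperature, stopped at pH 10; fluorescence 365/440 nm, compounds 0.7 nM–77 uM, AC50 from Hill fits.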
# Glucocorticoid receptor (Homo sapiens), sequence (P04150 whole entry, looked up, the tested form may be a part): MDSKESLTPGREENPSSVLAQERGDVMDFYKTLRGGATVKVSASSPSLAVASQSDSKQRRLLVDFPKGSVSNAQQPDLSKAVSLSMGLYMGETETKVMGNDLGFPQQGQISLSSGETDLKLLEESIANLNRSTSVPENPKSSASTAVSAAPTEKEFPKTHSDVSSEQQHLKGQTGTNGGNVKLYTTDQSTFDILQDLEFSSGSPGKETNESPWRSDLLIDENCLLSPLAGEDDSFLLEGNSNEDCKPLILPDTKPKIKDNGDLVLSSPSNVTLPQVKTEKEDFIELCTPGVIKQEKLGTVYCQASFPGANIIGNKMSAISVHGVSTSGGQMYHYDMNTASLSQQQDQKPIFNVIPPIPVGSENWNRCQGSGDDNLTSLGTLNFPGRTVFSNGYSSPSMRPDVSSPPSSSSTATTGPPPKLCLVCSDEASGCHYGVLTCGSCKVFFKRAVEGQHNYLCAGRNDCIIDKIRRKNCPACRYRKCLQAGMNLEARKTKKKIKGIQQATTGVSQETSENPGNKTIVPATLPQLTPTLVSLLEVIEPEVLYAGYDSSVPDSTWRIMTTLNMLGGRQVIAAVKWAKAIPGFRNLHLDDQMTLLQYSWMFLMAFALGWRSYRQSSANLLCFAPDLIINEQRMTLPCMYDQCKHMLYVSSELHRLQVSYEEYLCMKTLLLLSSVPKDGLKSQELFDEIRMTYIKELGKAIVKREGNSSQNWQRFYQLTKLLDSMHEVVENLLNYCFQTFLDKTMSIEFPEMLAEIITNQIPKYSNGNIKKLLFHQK
# Muscarinic acetylcholine receptor M1 (Rattus norvegicus), sequence (P08482 whole entry, looked up): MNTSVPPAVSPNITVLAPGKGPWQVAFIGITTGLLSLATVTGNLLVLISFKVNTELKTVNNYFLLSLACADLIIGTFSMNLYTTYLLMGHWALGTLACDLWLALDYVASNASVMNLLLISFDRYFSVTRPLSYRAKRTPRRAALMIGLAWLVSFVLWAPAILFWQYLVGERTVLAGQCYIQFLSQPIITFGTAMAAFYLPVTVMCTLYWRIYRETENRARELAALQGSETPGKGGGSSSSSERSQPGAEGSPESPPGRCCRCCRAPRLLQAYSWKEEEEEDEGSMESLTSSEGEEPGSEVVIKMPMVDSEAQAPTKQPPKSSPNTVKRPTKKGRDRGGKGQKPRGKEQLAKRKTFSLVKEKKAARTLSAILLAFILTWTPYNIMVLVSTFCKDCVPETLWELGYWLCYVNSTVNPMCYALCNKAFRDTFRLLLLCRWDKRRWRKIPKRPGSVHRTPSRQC
# Pyruvate kinase (Leishmania mexicana), sequence (Q27686 2-499 E452W): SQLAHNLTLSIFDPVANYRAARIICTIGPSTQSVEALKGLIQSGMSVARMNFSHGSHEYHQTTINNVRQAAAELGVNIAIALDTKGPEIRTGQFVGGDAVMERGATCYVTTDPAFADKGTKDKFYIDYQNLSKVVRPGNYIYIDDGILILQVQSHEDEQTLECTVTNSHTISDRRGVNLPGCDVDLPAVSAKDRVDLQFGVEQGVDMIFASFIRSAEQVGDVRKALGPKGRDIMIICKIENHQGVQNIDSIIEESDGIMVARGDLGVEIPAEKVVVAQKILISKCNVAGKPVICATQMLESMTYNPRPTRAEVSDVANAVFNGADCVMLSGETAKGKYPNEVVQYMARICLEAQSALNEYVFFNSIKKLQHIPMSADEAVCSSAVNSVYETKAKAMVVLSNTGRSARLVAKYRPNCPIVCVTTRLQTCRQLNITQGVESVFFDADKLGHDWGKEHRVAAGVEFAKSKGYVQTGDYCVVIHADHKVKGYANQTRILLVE
# Guanine nucleotide-binding protein G(i) subunit alpha-1 (Homo sapiens), sequence (P63096 whole entry, looked up): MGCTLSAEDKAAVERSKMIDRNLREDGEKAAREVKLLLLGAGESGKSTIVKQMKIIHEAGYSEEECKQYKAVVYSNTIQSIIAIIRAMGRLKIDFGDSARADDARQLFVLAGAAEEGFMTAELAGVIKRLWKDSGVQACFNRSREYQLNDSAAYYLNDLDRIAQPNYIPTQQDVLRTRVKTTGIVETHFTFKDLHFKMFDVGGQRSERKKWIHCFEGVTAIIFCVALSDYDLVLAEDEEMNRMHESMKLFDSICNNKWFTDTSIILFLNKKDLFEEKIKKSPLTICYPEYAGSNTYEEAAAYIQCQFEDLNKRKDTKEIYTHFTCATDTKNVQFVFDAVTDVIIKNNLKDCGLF
# Pyruvate kinase PKM (Homo sapiens), sequence (P14618 whole entry, looked up): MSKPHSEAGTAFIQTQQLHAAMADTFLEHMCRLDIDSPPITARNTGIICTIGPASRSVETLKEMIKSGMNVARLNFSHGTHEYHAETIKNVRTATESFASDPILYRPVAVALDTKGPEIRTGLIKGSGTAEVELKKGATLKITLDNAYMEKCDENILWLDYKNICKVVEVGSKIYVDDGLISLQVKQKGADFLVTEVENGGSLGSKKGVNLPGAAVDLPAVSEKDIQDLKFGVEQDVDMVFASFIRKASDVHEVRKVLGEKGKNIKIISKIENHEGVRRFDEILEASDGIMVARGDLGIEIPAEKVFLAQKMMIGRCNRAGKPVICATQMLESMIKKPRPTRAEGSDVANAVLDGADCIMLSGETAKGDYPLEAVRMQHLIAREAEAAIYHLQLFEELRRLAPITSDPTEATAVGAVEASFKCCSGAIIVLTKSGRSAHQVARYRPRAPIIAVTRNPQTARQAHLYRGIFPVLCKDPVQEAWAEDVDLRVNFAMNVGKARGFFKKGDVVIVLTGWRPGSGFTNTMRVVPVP
# Alpha-galactosidase A (Homo sapiens), sequence (P06280 whole entry, looked up): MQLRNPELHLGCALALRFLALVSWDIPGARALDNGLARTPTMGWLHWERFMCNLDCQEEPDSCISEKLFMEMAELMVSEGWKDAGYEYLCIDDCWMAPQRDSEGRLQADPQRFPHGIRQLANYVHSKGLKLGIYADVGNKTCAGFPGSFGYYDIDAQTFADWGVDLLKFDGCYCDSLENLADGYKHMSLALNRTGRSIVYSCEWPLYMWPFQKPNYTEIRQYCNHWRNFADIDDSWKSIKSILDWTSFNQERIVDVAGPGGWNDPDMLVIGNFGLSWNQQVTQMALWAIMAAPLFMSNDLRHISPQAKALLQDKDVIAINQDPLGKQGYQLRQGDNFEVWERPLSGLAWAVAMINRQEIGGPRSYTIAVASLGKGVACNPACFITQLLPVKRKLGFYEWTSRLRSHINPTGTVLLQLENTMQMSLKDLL
smiles,measurement,setting,value
CCCOC(=O)CSC1=C(C#N)C(c2ccccc2OCC)C(C#N)C(=O)N1 (stereo not drawn),"activity, negative = inhibition",[1],-11.2%
same,Potency,[2],> 20.6 µM
CCOC(=O)c1[nH]c2cc3c(cc2c1NC(=O)CN1CCCCC1C)OCO3 (stereo not drawn),"activity, negative = inhibition",[1],-10.3%
same,Potency,[2],> 20.6 µM
COc1ccc(CNc2oc(COc3ccc(Cl)cc3)nc2C#N)cc1,"activity, negative = inhibition",[1],-26.7%
same,Potency,[2],> 20.6 µM
COC(=O)c1ccccc1NC=C1C(=O)OC2(CCCCC2)OC1=O,"activity, negative = inhibition",[1],2.6%
same,Potency,[2],> 20.6 µM
CC1(C)Cc2c(sc3c2C2=NCCN2C=N3)CS1,"activity, negative = inhibition",[1],5.3%
same,Potency,[2],> 20.6 µM
Cc1cc(N/C=C/C(=O)c2cccc3ccccc23)no1,"activity, negative = inhibition",[1],-10.2%
same,Potency,[2],> 20.6 µM
COc1cccc(-c2nc(N3CCCCC3)c3ccccc3n2)c1O,"activity, negative = inhibition",[1],-5.07%
same,Potency,[2],> 20.6 µM
CCN1CCc2c(C#N)c(N3CCCCC3)nc(NCc3ccccc3)c2C1,"activity, negative = inhibition",[1],5.55%
same,Potency,[2],> 20.6 µM
Cc1ccccc1-n1c(=O)/c(=C\c2ccco2)s/c1=C(/C#N)C(=O)Nc1ccccc1,"activity, negative = inhibition",[1],-25.9%
same,Potency,[2],> 20.6 µM
COc1ccc(C(=O)CCN2CCCCCC2)cc1,"activity, negative = inhibition",[1],-28.1%
same,Potency,[2],> 20.6 µM
COc1cc(C2C(C#N)=C(N)Oc3cc(N)ccc32)cc(OC)c1OC (stereo not drawn),"activity, negative = inhibition",[1],-20.2%
same,Potency,[2],> 20.6 µM
CCc1[nH]nc2c1C(c1ccc(Br)s1)C(C#N)=C(N)O2 (stereo not drawn),"activity, negative = inhibition",[1],-17.3%
same,Potency,[2],> 20.6 µM
Cc1cc(NCCNC2=CC(=O)CCC2)nc2ccccc12,"activity, negative = inhibition",[1],4.57%
same,Potency,[2],> 20.6 µM
COC(=O)c1cccc(Nc2cc(C)nc(-c3ccccc3O)n2)c1,"activity, negative = inhibition",[1],-15.1%
same,Potency,[2],> 20.6 µM
Cc1ccc2nc(C(F)(F)F)c(C#N)c(N)c2c1,"activity, negative = inhibition",[1],-100% (active)
same,Potency,[2],> 20.6 µM
COc1ccc(OC)c(NC(=O)CSC2=C(C#N)C(c3ccco3)C3=C(CCCC3=O)N2)c1 (stereo not drawn),"activity, negative = inhibition",[1],-3.42%
same,Potency,[2],> 20.6 µM
Nc1c2c(nc3ccccc13)N(c1ccccc1)CC2,"activity, negative = inhibition",[1],9.15%
same,Potency,[2],> 20.6 µM
N#CC1=C(SCc2ccccc2)NC2=C(C(=O)CCC2)C1c1ccc2c(c1)OCO2 (stereo not drawn),"activity, negative = inhibition",[1],-5.66%
same,Potency,[2],> 20.6 µM
CCC(=O)Oc1ccc(/C(CC)=C(\CC)c2ccc(OC(=O)CC)cc2)cc1,"activity, negative = inhibition",[1],-21.2%
same,Potency,[2],> 20.6 µM
Cc1cc(C)n(S(=O)(=O)/C=C/c2ccccc2)n1,"activity, negative = inhibition",[1],-7.25%
same,Potency,[2],> 20.6 µM
C=CCOc1nc(-c2ccncc2)nc2ccccc12,"activity, negative = inhibition",[1],12.7%
same,Potency,[2],> 20.6 µM
CSc1nc2[nH]c3c(c2c2ncnn12)CCCC3,"activity, negative = inhibition",[1],-26.5%
same,Potency,[2],> 20.6 µM
CN(C)c1nc(OCCNC(=O)Nc2ccccc2)nc(N(C)C)n1,"activity, negative = inhibition",[1],-7.19%
same,Potency,[2],> 20.6 µM
CCOC(=O)N1CCN(c2ncnc3c2[nH]c2ccc(OC)cc23)CC1,"activity, negative = inhibition",[1],-22.9%
same,Potency,[2],> 20.6 µM
N=c1c2c(-c3ccccc3)c(-c3ccccc3)n(Cc3ccccc3)c2ncn1CCCn1ccnc1,"activity, negative = inhibition",[1],9.95%
same,Potency,[2],> 20.6 µM
Cc1cc(/C=c2/sc3nc4ccccc4n3c2=O)c(C)n1-c1ccccn1,"activity, negative = inhibition",[1],-5.6%
same,Potency,[2],> 20.6 µM
N#Cc1ccc(-c2ccc(OCC(O)Cn3nnc4ccccc43)cc2)cc1 (stereo not drawn),"activity, negative = inhibition",[1],-29.1%
same,Potency,[2],> 20.6 µM
COc1ccccc1N1C(=O)C2ON(c3ccccc3)C(c3ccc(N(C)C)cc3)C2C1=O (stereo not drawn),"activity, negative = inhibition",[1],-10.2%
same,Potency,[2],> 20.6 µM
N#Cc1nc(-c2ccc(Cl)cc2)oc1N1CCCCC1,"activity, negative = inhibition",[1],2.4%
same,Potency,[2],> 20.6 µM
COc1cccc(-c2nc(N3CCN(Cc4ccccc4)CC3)c3ccccc3n2)c1O,"activity, negative = inhibition",[1],9.62%
same,Potency,[2],> 20.6 µM
CCOC(=O)c1c(C)n(C)c2ccc(O)c(CN3CCCCC3)c12,"activity, negative = inhibition",[1],18.3%
same,Potency,[2],> 20.6 µM
CCOc1ccc(C2=Nn3c(nnc3-c3ccccc3OC)SC2)cc1,"activity, negative = inhibition",[1],-10.6%
same,Potency,[2],> 20.6 µM
COc1ccc(Nc2cc(C)nc(-n3nc(C)cc3C)n2)cc1,"activity, negative = inhibition",[1],-13%
same,Potency,[2],> 20.6 µM
O=C(CCN1CCCC1Cc1ccccc1)c1ccc2c(c1)OCCO2 (stereo not drawn),"activity, negative = inhibition",[1],14.7%
same,Potency,[2],> 20.6 µM
COc1ccc(CCn2c(C)cc3c(c2=O)C(c2ccc4c(c2)OCO4)C(C#N)=C(N)O3)cc1OC (stereo not drawn),"activity, negative = inhibition",[1],-21.6%
same,Potency,[2],> 20.6 µM
COc1cc(C(=O)OCCN2CCCCC2)ccc1O,"activity, negative = inhibition",[1],4.68%
same,Potency,[2],> 20.6 µM
O=c1c2sc3nc(N4CCOCC4)c4c(c3c2ncn1Cc1ccco1)CCCC4,"activity, negative = inhibition",[1],-14.9%
same,Potency,[2],> 20.6 µM
CCCOc1ccc(Cl)cc1CN1CCOCC1,"activity, negative = inhibition",[1],8.53%
same,Potency,[2],> 20.6 µM
O=C(O)CCc1cc(I)c(Oc2ccc(O)c(I)c2)c(I)c1,"activity, negative = inhibition",[1],-5.45%
same,Potency,[2],> 20.6 µM
CC1(C)Cc2c(c(N3CCOCC3)nc3sc4c(NCc5ccco5)nnnc4c23)CS1,"activity, negative = inhibition",[1],-26.9%
same,Potency,[2],> 20.6 µM
Cc1nc(SCC(=O)c2ccccc2)c(C#N)c(-c2ccco2)c1C(=O)NCc1ccco1,"activity, negative = inhibition",[1],-21.3%
same,Potency,[2],> 20.6 µM
CC(C)Cc1nc(N2CCN(C(=O)c3ccco3)CC2)c(C#N)c2c1CCC2,"activity, negative = inhibition",[1],-7.73%
same,Potency,[2],> 20.6 µM
COCc1[nH]nc2c1C(c1sccc1C)C(C#N)=C(N)O2 (stereo not drawn),"activity, negative = inhibition",[1],-24.3%
same,Potency,[2],> 20.6 µM
N#C/C(=N\O)c1nc(-c2ccccc2)cs1,"activity, negative = inhibition",[1],9.7%
same,Potency,[2],> 20.6 µM
COC(=O)C1=C(C)NC(C)=C(C(=O)OCCN(C)Cc2ccccc2)[C@@H]1c1cccc([N+](=O)[O-])c1,"activity, negative = inhibition",[1],-11.8% [at 38 µM]
same,Potency,[2],> 46 µM
same,Potency,[3],> 46 µM
same,outcome,[4],inactive
same,Potency,[5],3.16 µM (active)
same,Potency,[6],17.8 µM (active)
same,Potency,[7],inactive
same,outcome,[8],inactive
same,outcome,[9],inactive
same,outcome,[10],inactive
